Laboratory results as given in PubChem BioAssay (NCI).
Compounds without any hit were thinned out: in the full panel of roughly 79,000, 15% have a hit. No stated cut-off is given here; in the data, active means growth inhibition above about 70%; inactive means the rest.

How the values were obtained:
[1] = NCI Yeast Anticancer Drug Screen. Data for the rad50 strain (AID 155);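 further: 0% = growth of vehicle-only cultures of the same strain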; settings: S. cerevisiae rad50 strain growth inhibition; at 50.0 µM; active compounds read high
In short: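 DNA repair mutant yeast, compound exposure, growth read-out; inhibition is taken relative to vehicle.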

[2] = NCI Yeast Anticancer Drug Screen. Data for the mec2-1 strain (AID 157); settings: S. cerevisiae mec2-1 strain, at 50.0 µM, active compounds read high
In short: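 Mutant yeast (mec2-1) grown with compound; growth inhibition relative to vehicle control reported.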

[3] = NCI Yeast Anticancer Drug Screen. Data for the sgs1 mgt1 strain (AID 161);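 further: 0% = growth of cultures given vehicle only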; settings: S. cerevisiae sgs1 mgt1 strain, at 50.0 µM, active compounds read high
In short: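 Percent growth inhibition was derived by comparing compound-exposed mutant yeast with vehicle-exposed cultures. The strain carries alterations in DNA damage repair.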

[4] = NCI Yeast Anticancer Drug Screen. Data for the cln2 rad14 strain (AID 165);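 further: 0% = growth equal to vehicle treated cultures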; settings: S. cerevisiae cln2 rad14 strain, at 50.0 µM, active compounds read high
In short: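 Readout is yeast growth inhibition versus vehicle-treated controls, using a strain with cln2 and rad14 alterations exposed to compound.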

[5] = NCI Yeast Anticancer Drug Screen. Data for the bub3 strain (AID 167); settings: S. cerevisiae bub3 mutant strain, at 50.0 µM, active compounds read high
In short: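 In this screen, a yeast mutant lacking normal mitotic checkpoint function is challenged with compound. Relative growth versus vehicle gives the inhibition value.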

[6] = NCI Yeast Anticancer Drug Screen. Data for the mlh1 rad18 strain (AID 175); settings: S. cerevisiae mlh1 rad18 strain growth inhibition; at 50.0 µM; active compounds read high
In short: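 Genetically defined yeast (DNA repair-deficient) exposed to compounds; growth inhibition determined relative to vehicle.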

Measured: growth inhibition

c1ccc(Sc2ccccc2)cc1
inactive: [1] -4.6% | [2] 10.5% | [3] -8.5% | [4] -63.6% | [5] -7.95% | [6] 0.85%

CS(=O)CC1=NC(=N)N=C1CS(C)=O (configuration not stated)
inactive: [1] -9.75% | [2] -11.2% | [3] 12.1% | [4] -22.1% | [5] 2.85% | [6] 5.75%

CCCNC(=O)c1ccc(S(N)(=O)=O)cc1
inactive: [1] -1.5% | [2] 1% | [3] -13.2% | [4] -4.55% | [5] 2.55% | [6] -0.25%

CCCCCCCCCCC1CO1 (configuration not stated)
inactive: [1] 4.95% | [2] -4.15% | [3] -7% | [4] -23.1% | [5] -13.9% | [6] -8.05%

O=C1c2ccccc2C(=O)N1OCc1ccccc1
inactive: [1] -18.1% | [2] -30.6% | [3] -14.4% | [4] 3.05% | [5] -20% | [6] -32.7%

CC(=O)c1ccc(C(C)(C)C)cc1
inactive: [1] -2.35% | [2] -5.2% | [3] -12.9% | [4] 12.1% | [5] 2.5% | [6] 15%

C=CC(O)CCC (configuration not stated)
inactive: [1] -8.4% | [2] -41% | [3] -16.8% | [4] 1.3% | [5] -1.6% | [6] -2.7%

CCCCCCCCCCCCCC(=O)Oc1ccc[nH]c1=O
inactive: [1] -12.2% | [2] -19.6% | [3] -15.9% | [4] 11% | [5] 0.65% | [6] 0.7%

CC12CC3CC1C(C(=O)O2)C3C(=O)O (configuration not stated)
inactive: [1] -20.6% | [2] -27.5% | [3] -25.8% | [4] 5.85% | [5] -7.2% | [6] -8.8%

COc1ccc(C(C)C=O)cc1 (configuration not stated)
inactive: [1] 5.55% | [2] -14.8% | [3] -30.3% | [4] -51.5% | [5] -27.9% | [6] 2.3%

CC(C)=NNC(N)=S
inactive: [1] 2.45% | [2] -9.4% | [3] -23.9% | [4] -22.8% | [5] 2.35% | [6] -3.95%

COc1cc2nc3cc([N+](=O)[O-])ccc3c(Cl)c2cc1OC
inactive: [1] -14.8% | [2] -20.9% | [3] -19.7% | [4] 4.3% | [5] -14.2% | [6] 7.6%

Cc1c(O)cnc2nn(-c3ccccc3)c(=N)n12
inactive: [1] 19.5% | [2] 11.4% | [3] 35.7% | [4] 15.9% | [5] 15% | [6] 12.9%

S=c1[nH]ccn1-c1ccccc1Cl
inactive: [1] -17.8% | [2] -17.2% | [3] -17.6% | [4] -29.1% | [5] -10.4% | [6] -2.1%

C=C1CC/C=C(\C)C(=O)C[C@@H]2[C@@H]1CC2(C)C
inactive: [1] 5.85% | [2] 11.8% | [3] 20.2% | [4] 18.6% | [5] 15.3% | [6] -43.1%

Cc1c(C(=O)O)c(=O)n(-c2ccccc2)n1C
inactive: [1] 3.1% | [2] -10.2% | [3] -8.75% | [4] 11% | [5] -16.9% | [6] 13.6%

CC1CC(O)C2C3(C)CCCC2(COC3=O)C12CCC1(CCOC1=O)O2 (configuration not stated)
inactive: [1] 4.4% | [2] 8.35% | [3] 18.3% | [4] 25.9% | [5] 8.35% | [6] 13.6%

OC(c1ccccn1)C(O)c1ccccn1 (configuration not stated)
inactive: [1] -2.55% | [2] -4.45% | [3] -0.6% | [4] -9% | [5] -5.6% | [6] 3.2%

C/C(O)=C(\C=N\C(N)=S)C(=O)Nc1ccccc1
inactive: [1] -4.6% | [2] -8.1% | [3] -23.9% | [4] -0.55% | [5] -2.45% | [6] 3.7%

Nc1ncnc2[nH]ncc12
inactive: [1] -0.9% | [2] 25.5% | [3] 37% | [4] -2.6% | [5] 4.7% | [6] 14.1%

CC1CCCCN1C(=S)Nc1ccc(S(=O)(=O)N2CCCCC2)cc1 (configuration not stated)
inactive: [1] -18.6% | [2] -29.2% | [3] -5.75% | [4] -11.2% | [5] -19.1% | [6] -18.7%

COc1cc2c3c(n(C)c(=O)c2cc1OC)-c1cc2c(cc1C3=O)OCO2
inactive: [1] 8.35% | [2] -15.2% | [3] -1.5% | [4] 53.3% | [5] -3.6% | [6] -16.1%

Nc1nc(N)c(N=Nc2ccc(C(=O)O)cc2)c(N)n1
inactive: [1] -3.65% | [2] 7.35% | [3] 3% | [4] 19.6% | [5] 19% | [6] 22.4%

COc1ccc(C(=O)C(Br)C(Br)C(=O)O)cc1 (configuration not stated)
inactive: [1] 24.6% | [2] 24.4% | [3] 6.35% | [4] -64.7% | [5] 5.45% | [6] 38.9%

CNC(=S)NC(C)(C)C
inactive: [1] -14% | [2] -17.3% | [3] -20.6% | [4] -29.2% | [5] -18.8% | [6] -20%

O=C(O)c1ccnc(Br)c1
inactive: [1] -3.05% | [2] -0.05% | [3] -31.1% | [4] 11.7% | [5] -27.3% | [6] -14.2%

O=C(Nc1cc(-c2ccccc2)[nH]n1)c1ccc(Cl)cc1
inactive: [1] -5.35% | [2] -21.1% | [3] 6.05% | [4] -1% | [5] -7.15% | [6] -3.3%

NC(C(=O)O)C(O)c1ccco1 (configuration not stated)
inactive: [1] 6.6% | [2] -0.1% | [3] 3.95% | [4] 13.8% | [5] 3.75% | [6] 6.75%

Cc1ccc(S(=O)(=O)O)c(C)c1
inactive: [1] 19.3% | [2] -4.35% | [3] 14.4% | [4] 19.9% | [5] -0.9% | [6] 23.8%

O=C(O)[C@@H]1[C@H]2C[C@H]3c4[nH]c5ccccc5c4CCN3C[C@@H]2CC[C@@H]1O
inactive: [1] -10.3% | [2] -27% | [3] 9.45% | [4] 6.5% | [5] -20.6% | [6] -19.9%

CC(=O)/C(Cc1ccccc1)=N/O
inactive: [1] 10.7% | [2] 4.55% | [3] 15.8% | [4] -4% | [5] -2.1% | [6] 2.15%

O=c1[nH]nc(SC2CCCCC2)c(=O)[nH]1
inactive: [1] -12.1% | [2] -3.1% | [3] -11.9% | [4] -5.4% | [5] 4.85% | [6] -11.1%

NC(=O)NC(=O)c1ccc(Cl)cc1
inactive: [1] 14.8% | [2] -7.05% | [3] 19.2% | [4] 29.1% | [5] -1.05% | [6] 11.3%

O=[N+]([O-])c1ccc(/C=C/C=C/c2ccccc2)c(Cl)c1
inactive: [1] -8.75% | [2] -18.3% | [3] -3.4% | [4] -45.1% | [5] -4.85% | [6] -11.4%

C=CCCCCCCCCCOC(C)=O
inactive: [1] -14.3% | [2] -41.1% | [3] -20.4% | [4] -9.5% | [5] -2.8% | [6] 8.25%

CC(=O)OCC1=CC2OC(=O)C3=COC(OC4OC(CO)C(O)C(O)C4O)C1C32 (configuration not stated)
inactive: [1] 11.6% | [2] -3.55% | [3] 10.3% | [4] 13.4% | [5] 16.6% | [6] -51.6%

O=[N+]([O-])c1ccccc1S(=O)c1ccccc1[N+](=O)[O-]
inactive: [1] 16.1% | [2] 21.6% | [3] 34.3% | [4] 20.9% | [5] 39.2% | [6] 14.7%

CCCCC1C(=O)N(c2ccccc2)N(c2ccccc2)C1=O
inactive: [1] -5.2% | [2] -10.6% | [3] -2.65% | [4] -5.75% | [5] -4.2% | [6] -19.1%

OCCN(CCO)C(=S)S
inactive: [1] 2.15% | [2] -5.75% | [3] 1.1% | [4] -1.8% | [5] 4.95% | [6] -0.85%

CC(C)(C)n1nc(C2CC2)c(Br)c1NC(=O)c1ccccc1F
inactive: [1] -6.6% | [2] -12.2% | [3] 8.7% | [4] 3.25% | [5] 5.55% | [6] 10.9%

Cc1ccc(Cl)cc1NC(=O)N(C)CCO
inactive: [1] 6.3% | [2] 7.65% | [3] 9.9% | [4] 16.6% | [5] 4.05% | [6] 22.7%

C1CNC(C2=NCCN2)=N1
inactive: [1] -4.85% | [2] -8.2% | [3] -24.5% | [4] -26.1% | [5] -31.8% | [6] -7.25%
